# Experimental data as given in PubChem BioAssay AID686971 (National Center for Advancing Translational Sciences (NCATS), 2013).
# Screen size: about 360,000 compounds; about 7,500 (2.1%) were called active. A call without a number means that no potency is given here. About 8% were inconclusive and are not listed. Many of the other results were omitted from the sample, so actives are more common in it than they were. A number with no mark means an inactive call. Calls come from the whole dose curve; as a rule, active = well fitted cell-killing curve with a large enough effect; inconclusive = small, poorly fitted or top-dose-only effect, or effect the other way, or another doubt; inactive = no such curve, though single readings can be large or run the other way.
# Assay: qHTS for induction of synthetic lethality in tumor cells producing 2HG: qHTS for the HT-1080-IDH1KD cell line
# Conditions: HT-1080 IDH1 knockdown viability, ATP luminescence, 48 h; series mostly up to 46.1 µM
# Method in brief: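 In this qHTS, HT-1080 cells depleted of IDH1 are exposed for 48 h at 37 °C to compound titrations. Toxicity is scored from CellTiter-Glo luminescence, with DMSO as full viability and medium alone as none.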
# Potency is the fitted concentration of half-maximal effect.
SMILES,Potency,"activity, negative = toxicity"
Brc1ccc2nc(-c3ccccc3)c(Cc3ccccc3)n2c1,inactive,–
CCCNC(=O)C1CC(=O)N(c2ccc(OCc3ccccc3)cc2)C1 (centres undefined),inactive,–
CCOc1ccc(C(C)C)cc1S(=O)(=O)n1nc(C)cc1C,inactive,–
COc1ccccc1CNC(=O)c1cc(-c2cc(F)ccc2OC)n[nH]1,inactive,–
COc1cc(NC(=O)c2[nH]cnc2C(N)=O)cc(C(=O)Nc2cccc(C(F)(F)F)c2)c1,20.6 µM (active),–
O=S1(=O)C[C@@H](N2CCN(CCO)CC2)[C@H](COCc2ccccc2)N1,inactive,–
O=C(NOCc1ccccc1)c1cccc([N+](=O)[O-])c1,inactive,–
CCOc1cccc(-n2nnnc2-c2ccc(OC)cc2)c1,4.61 µM (active),–
C=CCNc1cnn(-c2ccc(C)cc2)c(=O)c1Cl,–,5.14% [at 9.24 µM]
COc1ccc(-c2c(-c3ccc(OC)cc3O)nc(C)nc2C(F)(F)F)cc1,inactive,–
CCOC(=O)C1=CCC2C(=O)N(Cc3ccccc3)C(=O)C12 (centres undefined),inactive,–
COc1ccc(NC(=O)CCNC(=O)Cn2cnc3sc4c(c3c2=O)CCCC4)cc1OC,inactive,–
O=C(CSc1ccc(Cl)cc1)NC1CC1,inactive,–
O=C(C[C@H]1C[C@H]2c3cc(NS(=O)(=O)c4ccc(F)cc4)ccc3O[C@H]2[C@H](CO)O1)NCc1cc(F)ccc1F,inactive,–
CCOC(=O)[C@]12CCCC=C1N(CCC1=CCCCC1)C(=O)[C@H](CC(=O)N1CCOCC1)C2,inactive,–
Cc1cccc(N(Cc2ccccc2)C(=O)c2ccccc2F)c1,inactive,–
CCNC(=O)C1(C)CCN(Cc2ccc(C(=O)OCC)o2)C1 (centres undefined),inactive,–
CC1(C(=O)Nc2ccccc2Br)CCN1C(=O)CC1CC1 (centres undefined),inactive,–
O=C(CC[C@H]1O[C@@H](n2ccc(=O)[nH]c2=O)[C@H](O)[C@@H]1O)N[C@H](Cc1ccccc1)C(=O)NCCCN1CCCC1=O,inactive,–
CCOC(=O)c1ccccc1OC(=O)Oc1ccccc1C(=O)OCC,inactive,–
COc1ccc(CCC(=O)c2ccc(OC)cc2)cc1,inactive,–
CCOC(=O)C1=CC[C@@H](c2ccccc2)N(S(=O)(=O)c2ccc(C)cc2)[C@H]1c1ccc(CC)cc1,inactive,–
C[C@H](CO)N1C[C@H](C)[C@H](CN(C)C(=O)Nc2ccc3c(c2)OCO3)Oc2ncc(Br)cc2C1=O,inactive,–
COc1ccc(Cn2c(=O)[nH]c3cc(C(=O)N4CCN(C(=O)c5ccco5)CC4)ccc3c2=O)cc1,inactive,–
Cc1nc(N2CCOCC2)sc1C(=O)NN,inactive,–

SMILES,Potency,"activity, negative = toxicity"
CC(C)C1CCN(C(=O)C2CCC(=O)N(C3CCCCCC3)C2)CC1 (centres undefined),inactive,–
CC(C)(C(=O)NO)c1ccccc1,inactive,–
CC(C)c1cc(C(=O)NC2CCCCCC2)c2ccccc2n1,inactive,–
Cc1cc(Cl)ccc1-c1nc(NCCN(C)C)nc2ccsc12,23.1 µM (active),–
C[C@H]1Cn2cnc(C(=O)N[C@H](C)c3ccccc3)c2C(=O)N1,inactive,–
CCCCCc1c(C)nc(N2CCN(Cc3ccc4c(c3)OCO4)CC2)[nH]c1=O,inactive,–
CC[C@]1(O)CC2CN(CCc3c([nH]c4ccccc34)[C@@](C(=O)OC)(c3cc4c(cc3OC)N(C=O)[C@H]3[C@@](O)(C(=O)OC)[C@H](OC(C)=O)[C@]5(CC)C=CCN6CC[C@]43[C@@H]65)C2)C1 (some centres undefined),0.184 µM (active),–
Cc1ccccc1CN1C(=O)CSCC1(C)C(=O)Nc1c(C)cccc1C (centres undefined),inactive,–
O=C(N/N=C/c1ccc(Cl)cc1)c1nc2ccc([N+](=O)[O-])cc2c(=O)[nH]1,inactive,–
COc1ccc(NC(=O)C2(C)Cc3c(-c4cccc(NC(C)=O)c4)ccnc3O2)cc1OC (centres undefined),14.6 µM (active),–
COCc1[nH]nc2c1C(C1C=CCCC1)C(C#N)=C(N)O2 (centres undefined),11.2 µM (active),–
CCOC(=O)C1(CCOc2ccccc2)CCN(Cc2cc(OC)c(O)cc2Cl)CC1,inactive,–
COc1ccc(C(C)C)cc1-c1ccc2nncn2c1,inactive,–
CC(C)c1ccccc1OCC(O)CN(CC(O)COc1cccc2ccccc12)C(C)C (centres undefined),25.9 µM (active),–
O=S1(=O)CC(N2CCN(c3ccccn3)CC2)CN1Cc1ccc(F)cc1 (centres undefined),inactive,–
Cc1ccc(OCC(=O)Nc2ccc(N3CCN(C(=O)c4ccco4)CC3)cc2)c(C)c1,inactive,–
O=C1NC[C@H](CCCCN2CCN(CCc3ccccc3)C(=O)C2=O)N(CC2CCCCC2)C1=O,inactive,–
CC1(C(=O)NS(=O)(=O)Cc2cccc(Cl)c2)CCN1C(=O)Cc1ccc(Cl)cc1Cl (centres undefined),inactive,–
CSc1ncc(Cl)c(C(=O)Nc2cc(C)ccc2C)n1,inactive,–
COc1ccc(C(=O)N2CCCCC2c2cc(C(=O)Nc3ccccc3)no2)cc1 (centres undefined),inactive,–
N#Cc1cccc(NC(=O)COC(=O)c2ccccc2C(=O)c2ccc(Cl)c([N+](=O)[O-])c2)c1,5.17 µM (active),–
CCn1c(SCc2ccccc2)nc2cc(OC)c(OC)cc2c1=O,inactive,–
CCCOc1ccc(C2NC(=O)NC(c3ccccc3)=C2C(C)=O)cc1OCC (centres undefined),inactive,–
CSc1nc2ccc(NC(=O)c3c(F)cccc3F)cc2s1,inactive,–
CCCNC(=O)C1(C)CCN(Cc2ccc(Cl)c(Cl)c2)C1 (centres undefined),inactive,–

SMILES,Potency,"activity, negative = toxicity"
COc1c(C)cc(C(O)c2ncc(-c3cccc(C(F)(F)F)c3)[nH]2)cc1C (centres undefined),inactive,–
Cn1nccc1C(=O)NC1CCCc2c1cnn2-c1ccc(F)cc1F (centres undefined),0.92 µM (active),–
COc1cccc(OCCOc2cccc(/C=N/n3cnnc3)c2)c1,inactive,–
Cc1ccc(S(=O)(=O)N2[C@@H](Cc3ccccc3)CO[C@H]2CC(=O)OCc2ccccc2)cc1,inactive,–
O=C(NCC(F)(F)F)c1ccc(S(=O)(=O)NCCc2ccc3c(c2)OCCO3)cc1,inactive,–
Cc1ccc(OS(=O)Nc2cccc3nccnc23)cc1 (centres undefined),11.2 µM (active),–
Cc1ccc([C@H]2N[C@]3(CCCN(CC4CCCCC4)C3=O)[C@H]3C(=O)N(Cc4ccccc4)C(=O)[C@@H]23)cc1,inactive,–
CCc1nc2c(OCc3ccccc3)cccn2c1N(C)C(=O)c1ccco1,inactive,–
CC(C)(C)c1cc(C(=O)NN)n(Cc2ccc(Cl)cc2Cl)n1,14.6 µM (active),–
CCCNC(=O)c1cc(C2CCCCN2S(=O)(=O)c2ccc(C#N)cc2)on1 (centres undefined),inactive,–
CC(=O)Nc1cccc(-c2ccnc3c2CC(C)(C(=O)NCc2ccccc2)O3)c1 (centres undefined),0.651 µM (active),–
CC1C(=O)Nc2ccccc2N1C(=O)c1c(F)cccc1F (centres undefined),inactive,–
O=C(Nc1cccc2cccnc12)c1ccc2sc([C@H]3C[C@H](O)[C@@H](CO)O3)nc2c1,inactive,–
O=C(NC1CCN(Cc2ccccc2)CC1)c1cc(Br)c(Br)[nH]1,inactive,–
CNC[C@H]1OCc2cnnn2CCCC(=O)N([C@H](C)CO)C[C@@H]1C,inactive,–
CCc1ccccc1OCC(=O)Nc1ccc(C)c(S(=O)(=O)N2CCCCCC2)c1,inactive,–
COc1ccc(NC(=O)/C(C#N)=C\c2cc(OC)c(OCc3ccc(C(=O)O)cc3)cc2Br)cc1,inactive,–
O=C(NCCC1CCCCN1S(=O)(=O)c1cccs1)C(=O)Nc1ccc(F)cc1F (centres undefined),14.6 µM (active),–
O=[N+]([O-])c1ccccc1/C=C/CN1CCCC(CO)C1 (centres undefined),inactive,–
O=C(Nc1cc(Br)ccc1F)c1nc[nH]c1C(=O)NCc1ccccc1,inactive,–
CC(C)c1ccc2c(c1)c(SC(C)(C)C)c(CC(C)(C)C(=O)O)n2Cc1ccc(Cl)cc1,18.4 µM (active),–
CCc1ccc(OC2(C)CCN(CCOc3ccc(C)cc3)C2)cc1 (centres undefined),inactive,–
N#Cc1ccc(C(C(=O)NCc2ccccc2)n2c(=O)c(-c3ccco3)nc3ccccc32)cc1 (centres undefined),inactive,–
COCCCNC(=O)c1ccc(-c2c(C)noc2C)c2ccoc12,inactive,–
COc1cccc(-n2c(SCC(=O)NC3CCCCC3)nc3n[nH]c(C)c3c2=N)c1,18.4 µM (active),–

SMILES,Potency,"activity, negative = toxicity"
Oc1ccccc1C=NC1CCCCC1N=Cc1ccccc1O (centres undefined),inactive,–
CCc1nc2ccc(C(=O)Nc3cc(-c4ccccc4)ccc3OC)cn2c1N(CC)CC(=O)N(C)C,inactive,–
C=CCn1c(CC(=O)Nc2cccc(OC)c2)nnc1SCC(=O)NC1CCCCC1,inactive,–
O=C(CNC(=O)c1cccs1)N/N=C/c1cccc(Br)c1,inactive,–
Cn1c(NC(=O)c2ccccc2)nc2ccccc21,inactive,–
Cc1nnc(NC(=O)c2ccc3nccnc3c2)s1,inactive,–
CC1=C(C(=O)N2CCOCC2)CC(CC(=O)NCCCN(C)C)C(=O)N1Cc1ccc(C(C)(C)C)cc1 (centres undefined),inactive,–
CC(=O)C[C@@H]1OC[C@H](C)N1S(=O)(=O)c1ccc(C)cc1,inactive,–
Cc1nc(-c2ccc(Cl)cc2)sc1C(=O)CBr,inactive,–
CCOc1ccc(S(=O)(=O)NCCC(=O)NNC(=O)c2ccc(F)cc2)cc1,inactive,–
CC(=O)Oc1ccc(Cn2c(C)c(C(=O)NCc3ccc(C#N)cc3)sc2=O)cc1,inactive,–
COc1cc2nc(Cl)nc(NC3CC3)c2cc1OC,inactive,–
COc1cccc(CNC(=O)Cc2csc(Nc3nc(=S)[nH]c4ccccc34)n2)c1,inactive,–
O=C(CCN1CCCCC1)Nc1ccc(F)c(F)c1,inactive,–
COc1ccc(C(C[N+](=O)[O-])n2nc(C)cc2C)cc1 (centres undefined),14.6 µM (active),–
COC(=O)c1ccc(NCc2cc(O)ccc2O)cc1,20.6 µM (active),–
Cc1cccc(NC(=O)c2nc[nH]c2C(=O)NCC(=O)OCc2ccccc2)c1,inactive,–
CCN(CC)CCN(C)C(c1ccnc2ccccc12)c1nnnn1-c1ccc2c(c1)OCCO2 (centres undefined),inactive,–
C[C@]12CC[C@H](O)CC1=CCC1C2CC[C@@]2(C)C1CC[C@@H]2NC(=O)CCC(=O)O (some centres undefined),inactive,–
CCc1noc(C)c1C(=O)NNC(=O)c1ccc(F)cc1,inactive,–
COc1ccc(C(C(=O)Nc2c(C)cccc2C)N2CCN(c3ccc(C)cc3)CC2)cc1 (centres undefined),inactive,–
CC(=O)OC1CCC2(C)C(=CCC3C4CC(=O)N(O)C(=O)C4(C)CCC32)C1 (centres undefined),25.9 µM (active),–
COc1ccc2c(c1)CCCO[C@]21O[C@H](CCO)C[C@H](O)[C@H]1O,inactive,–
Cc1cc(C)nc(SCC(=O)N(C)C)n1,inactive,–
